Test results from PubChem BioAssay (Tox21).
“And” between values parts separate entries of the source, which are not always exact repeats. Identical values can stand only once. Inconclusive results are not listed. Entries that show only a call come without a potency. Values without a mark were called inactive. The source made the active and inactive calls. Unless noted, calls come from the whole dose curve; as a rule, active = well fitted curve in the direction sought with a large enough effect in the repeat runs; inconclusive = weak or mixed curves; inactive = no such curve, though single readings can be large; an effect the other way counts as inactive or inconclusive.

Experiments:
[1] = qHTS assay to identify aromatase inhibitors - cell viability counter screen (AID 743084);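 note: cells stimulated with testosterone during compound exposure; nearly all actives have a fitted effect of over 55% in size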
[2] = qHTS assay to identify small molecule that activate the aryl hydrocarbon receptor (AhR) signaling pathway - cell viability counter screen (AID 743086);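 note: HepG2 liver cells carrying the AhR DRE luciferase reporter; series mostly up to about 70 µM; nearly all actives have a fitted effect of over 45% in size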
Method in brief: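 HepG2-AhR-luc (HG2L7.5c1) cells, 4000/well, were preincubated 5 h at 37C, exposed to compound in qHTS format for 24 hr at 37C, then given CellTiter-Fluor for 30 min; viability was read as fluorescence in the reporter wells.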

[3] = target: Peroxisome proliferator-activated receptor gamma (Homo sapiens) (UniProt P37231); assay: qHTS assay to identify small molecule agonists of the peroxisome proliferator-activated receptor gamma (PPARg) signaling pathway (AID 743094; active = well fitted activation curve with a large enough effect in the signal ratio in the repeat runs, not every such curve was filed as active; the % refers to the signal ratio)
Chain of Peroxisome proliferator-activated receptor gamma (Homo sapiens) (P37231 whole entry, looked up): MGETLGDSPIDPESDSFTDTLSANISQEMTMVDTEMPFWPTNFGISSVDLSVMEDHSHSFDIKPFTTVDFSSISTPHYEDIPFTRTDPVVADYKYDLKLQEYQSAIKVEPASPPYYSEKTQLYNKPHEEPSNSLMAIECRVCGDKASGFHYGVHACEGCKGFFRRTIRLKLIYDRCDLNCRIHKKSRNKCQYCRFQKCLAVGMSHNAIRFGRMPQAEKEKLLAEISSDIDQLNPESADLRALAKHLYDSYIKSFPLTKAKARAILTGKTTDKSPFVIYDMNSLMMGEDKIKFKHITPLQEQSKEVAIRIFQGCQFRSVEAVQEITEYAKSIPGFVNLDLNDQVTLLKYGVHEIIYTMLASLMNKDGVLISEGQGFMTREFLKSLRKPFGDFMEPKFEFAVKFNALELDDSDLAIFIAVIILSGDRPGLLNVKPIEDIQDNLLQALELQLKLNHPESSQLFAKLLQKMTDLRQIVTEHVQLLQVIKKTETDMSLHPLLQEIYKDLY
Method in brief: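 Reporter activation was scored by fluorescence of cleaved LiveBLAzer B/G substrate (1 h, room temperature) in PPARg-bla HEK293H cells previously treated 17 h at 37C with DMSO-dissolved compounds.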

[4] = target: Peroxisome proliferator-activated receptor gamma (Homo sapiens) (UniProt P37231); assay: qHTS assay to identify small molecule antagonists of the peroxisome proliferator-activated receptor gamma (PPARg) signaling pathway (AID 743191; calls by dose curve; note: series mostly up to about 63 µM; nearly all actives have a fitted effect of over 30% in size)
Method in brief: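 GeneBLAzer PPARg UAS-bla HEK293H cells carrying a UAS-driven beta-lactamase reporter were plated at 3000 cells/well, preincubated 5 h at 37C, then given compound for 17 h at 37C; LiveBLAzer B/G FRET substrate was read after 1 h at room temperature.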

[5] = qHTS assay to identify small molecule antagonists of the peroxisome proliferator-activated receptor gamma (PPARg) signaling pathway - cell viability counter screen (AID 743194); note: nearly all actives have a fitted effect of over 55% in size
Method in brief: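 PPARg-UAS-bla HEK293H cells were plated, rested 5 h at 37 C, then treated with compounds plus rosiglitazone (50 nM final) for 17 h at 37 C; viability was then read by CellTiter-Glo luminescence after 30 min at room temperature.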

[6] = qHTS assay for small molecule agonists of the antioxidant response element (ARE) signaling pathway (AID 743202; active = well fitted activation curve with a large enough effect in the signal ratio in the repeat runs, not every such curve was filed as active; the % refers to the signal ratio)
Method in brief: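 Steps: seed ARE-bla HepG2 cells (2,000/well); incubate 5 h at 37 C; add compounds by pin tool; incubate 16 h at 37 C; add FRET substrate; read fluorescence after 2 h at RT.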

[7] = qHTS assay for small molecule agonists of the antioxidant response element (ARE) signaling pathway - cell viability counter screen (AID 743203; calls by dose curve; note: nearly all actives have a fitted effect of over 55% in size)
Method in brief: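 Viability counter screen: stably transfected ARE-bla HepG2 line, 16 hrs compound exposure at 37C/5% CO2, ATP-based CellTiter-Glo luminescence measured in the reporter wells.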

[8] = qHTS assay for small molecule activators of the heat shock response signaling pathway (AID 743210; active = well fitted activation curve with a large enough effect in the signal ratio in the repeat runs, with a control signal flat, not every such curve was filed as active; the % refers to the signal ratio;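 note: HeLa cells with beta-lactamase reporter driven by heat shock elements; series mostly up to about 63 µM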)
Method in brief: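 Activation of heat shock element-controlled beta-lactamase expression is measured in HeLa cells by LiveBLAzer FRET fluorescence, with compound exposure lasting 5 h at 37 C and substrate loading 2.5 h at room temperature.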

[9] = target: Aryl hydrocarbon receptor (Homo sapiens) (UniProt P35869); assay: qHTS assay to identify small molecule that activate the aryl hydrocarbon receptor (AhR) signaling pathway (AID 743085); note: nearly all actives have a fitted effect of over 15% in size; note: potency is the fitted concentration of half-maximal effect;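 for activation: HG2L7.5c1 human HepG2 liver cells with stably integrated DRE-driven firefly reporter; series mostly up to about 70 µM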
Chain of Aryl hydrocarbon receptor (Homo sapiens) (P35869 whole entry, looked up): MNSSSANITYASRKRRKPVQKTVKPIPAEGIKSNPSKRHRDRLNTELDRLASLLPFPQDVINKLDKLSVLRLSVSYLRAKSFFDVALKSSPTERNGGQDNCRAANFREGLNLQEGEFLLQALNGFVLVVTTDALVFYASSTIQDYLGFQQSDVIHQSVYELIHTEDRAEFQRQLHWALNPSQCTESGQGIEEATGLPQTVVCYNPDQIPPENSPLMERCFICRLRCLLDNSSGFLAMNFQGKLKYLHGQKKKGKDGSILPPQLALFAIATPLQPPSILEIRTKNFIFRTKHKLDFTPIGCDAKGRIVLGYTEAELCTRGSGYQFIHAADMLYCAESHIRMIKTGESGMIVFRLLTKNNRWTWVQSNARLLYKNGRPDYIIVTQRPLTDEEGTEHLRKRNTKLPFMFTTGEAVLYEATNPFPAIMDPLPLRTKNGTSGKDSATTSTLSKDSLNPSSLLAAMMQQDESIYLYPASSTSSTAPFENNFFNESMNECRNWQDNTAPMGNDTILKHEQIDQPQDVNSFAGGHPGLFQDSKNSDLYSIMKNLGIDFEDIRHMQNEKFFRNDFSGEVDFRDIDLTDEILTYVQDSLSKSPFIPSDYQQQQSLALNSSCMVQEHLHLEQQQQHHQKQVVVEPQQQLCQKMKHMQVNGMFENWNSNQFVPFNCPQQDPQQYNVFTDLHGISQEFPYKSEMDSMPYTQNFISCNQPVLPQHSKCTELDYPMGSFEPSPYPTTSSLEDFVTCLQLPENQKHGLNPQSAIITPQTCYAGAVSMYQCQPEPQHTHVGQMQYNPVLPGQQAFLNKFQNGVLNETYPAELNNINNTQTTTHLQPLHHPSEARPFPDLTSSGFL
Method in brief: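 24 h compound exposure, 37C, HepG2-derived HG2L7.5c1 cells with DRE-responsive luciferase. Readouts: fluorescence viability, then luminescence at room temperature after 30 min.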

[10] = qHTS assay for small molecule activators of the heat shock response signaling pathway - cell viability counter screen (AID 743209); note: nearly all actives have a fitted effect of over 50% in size
Method in brief: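 Viability of HSE-bla HeLa cells is measured with CellTiter-Glo in the wells already used for the reporter read. Compound exposure lasts 5 h at 37 C, and luminescence is read after 30 min at room temperature.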

SMILES	outcome [1]	outcome [2]	outcome [3]	Potency [4]	outcome [5]	Potency [6]	outcome [7]	outcome [8]	Potency [9]	outcome [10]
Clc1ccc(Cl)cc1	inactive	inactive	inactive	inactive	inactive	inactive	inactive	inactive		
O=c1ccc(=O)[nH][nH]1	inactive	inactive	inactive	inactive	inactive		inactive	inactive	inactive	inactive
CC1OC(C)OC(C)O1 (centres undefined)	inactive	inactive	inactive	inactive	inactive	inactive	inactive	inactive		inactive
O=NN1CCCCCCC1	inactive	inactive	inactive	inactive	inactive		inactive	inactive	inactive	
O=S(=O)(c1ccc(Cl)cc1)c1cc(Cl)c(Cl)cc1Cl	inactive	inactive	inactive		inactive	inactive	inactive		inactive	inactive
C=CC(N)=O	inactive	inactive			inactive	inactive	inactive	inactive	inactive	inactive
Nc1ccc(Oc2ccc(N)cc2)cc1	inactive	inactive	inactive	inactive	inactive	inactive	inactive	inactive		inactive
CC(C)(C)OOC(C)(C)C	inactive	inactive	inactive		inactive	inactive	inactive	inactive	inactive	inactive
CC(=O)C=C(C)C	inactive	inactive	inactive	inactive	inactive	inactive	inactive	inactive		inactive
CCOC(=O)c1ccccc1C(=O)OCC	inactive	inactive	inactive	inactive	inactive	inactive	inactive	inactive		inactive
COc1ccc2c3c1O[C@H]1[C@@H](O)C=C[C@H]4[C@@H](C2)N(C)CC[C@@]341	inactive	inactive	inactive		inactive		inactive	inactive	inactive	inactive
O=c1[nH]c2ccccc2c(=O)o1	inactive	inactive	inactive		inactive		inactive	inactive	inactive	inactive
CC(C)(C)OOC(=O)c1ccccc1	inactive	inactive	inactive	inactive	inactive		inactive	inactive	inactive	inactive
Cc1cc(Cl)ccc1O	inactive	inactive	inactive	inactive	inactive	inactive	inactive	inactive		
Nc1ccc(Cc2ccc(N)cc2)cc1	inactive	inactive	inactive	inactive	inactive		inactive	inactive	30.1 µM (active)	
O=Cc1cccc(Oc2ccccc2)c1	inactive	inactive	inactive	inactive	inactive	inactive	inactive	inactive		inactive
C#CCN(C)[C@H](C)Cc1ccccc1	inactive	inactive	inactive	inactive	inactive	inactive	inactive			inactive
CCC[N+](=O)[O-]	inactive	inactive	inactive	inactive	inactive		inactive	inactive	inactive	
CC(NC(C)(C)C)C(=O)c1cccc(Cl)c1 (centres undefined)	inactive	inactive			inactive	inactive	inactive		inactive	inactive
Nc1ccc(Br)cc1	inactive	inactive	inactive		inactive	inactive	inactive	inactive	61 µM (active) and 21.7 µM (active)	inactive

SMILES	outcome [1]	outcome [2]	outcome [3]	Potency [4]	outcome [5]	Potency [6]	outcome [7]	outcome [8]	Potency [9]	outcome [10]
C1CC2OC2CC1C1CO1 (centres undefined)	inactive	inactive	inactive	inactive	inactive		inactive	inactive	inactive	inactive
CC(C)N1C(=O)c2ccccc2NS1(=O)=O	inactive	inactive	inactive	inactive	inactive	inactive	inactive	inactive		
O=NN1CCCC1	inactive	inactive	inactive	inactive	inactive		inactive	inactive	inactive	
Clc1cccc(Cl)c1Cl	inactive	inactive	inactive	inactive	inactive		inactive	inactive		inactive
CCOP(=S)(OCC)Oc1cnc2ccccc2n1	inactive	inactive	inactive	inactive	inactive		inactive	inactive		
CON(C)C(=O)Nc1ccc(Cl)c(Cl)c1	inactive	inactive	inactive		inactive		inactive	inactive		inactive
CN=C=S	inactive	inactive	inactive	inactive	inactive		inactive	inactive		inactive
CCC12COCN1COC2	inactive	inactive	inactive	inactive	inactive		inactive	inactive		inactive
Cc1ccccc1O	inactive	inactive	inactive	inactive	inactive	inactive	inactive	inactive		
COC(=O)c1ccccc1C(=O)OC	inactive	inactive	inactive	inactive	inactive		inactive	inactive		inactive
Oc1ccccc1Cl	inactive	inactive	inactive	inactive	inactive		inactive	inactive		
O=C(NC(=O)c1c(F)cccc1F)Nc1cc(Cl)c(OC(F)(F)C(F)C(F)(F)F)cc1Cl (centres undefined)	inactive	inactive	inactive		inactive		inactive	inactive		
c1ccc2c(c1)Oc1ccccc1O2	inactive	inactive			inactive	inactive	inactive	inactive		inactive
OCCN(CCO)CCO		inactive			inactive		inactive			inactive
O=c1n(Cl)c(=O)n(Cl)c(=O)n1Cl	inactive	inactive	inactive	inactive	inactive		inactive	inactive		
CC1C=[C-]C=C1.[C-]#[O+].[C-]#[O+].[C-]#[O+].[Mn]	inactive	inactive	inactive	inactive	inactive	inactive	inactive	inactive		
CC(C)=C[C@@H]1[C@@H](C(=O)OCc2coc(Cc3ccccc3)c2)C1(C)C	inactive	inactive	inactive	inactive	inactive	inactive	inactive	inactive		
CCC(C)(CC)c1cc(NC(=O)c2c(OC)cccc2OC)on1	inactive	inactive	inactive		inactive		inactive	inactive		inactive
Cc1ccc(N)cc1Cl	inactive	inactive	inactive	inactive	inactive		inactive	inactive		inactive
[N-]=[N+]=[N-]	inactive	inactive	inactive	inactive	inactive		inactive	inactive		

SMILES	outcome [1]	outcome [2]	outcome [3]	Potency [4]	outcome [5]	Potency [6]	outcome [7]	outcome [8]	Potency [9]	outcome [10]
Cn1cc(-c2ccccc2)c(=O)c(-c2cccc(C(F)(F)F)c2)c1		inactive	inactive	inactive	inactive		inactive	inactive	inactive	inactive
C=CCO	inactive	inactive			inactive		inactive			inactive
CN1C(=O)CN=C(c2ccccc2)c2cc(Cl)ccc21	inactive	inactive			inactive	inactive	inactive	inactive		
CN(C)[C@@H]1C(=O)C(C(N)=O)=C(O)[C@@]2(O)C(=O)C3=C(O)c4c(O)cccc4[C@@](C)(O)[C@H]3C[C@@H]12	inactive	inactive	inactive		inactive		inactive	inactive		inactive
COC(=O)NS(=O)(=O)c1ccc(N)cc1	inactive	inactive	inactive	inactive	inactive		inactive			inactive
c1ccc2c(c1)oc1ccccc12		inactive			inactive		inactive	inactive		inactive
ClCc1cccnc1	inactive	inactive	inactive	inactive	inactive		inactive	inactive		inactive
c1ccc(-c2ccccc2)cc1	inactive	inactive	inactive	inactive	inactive		inactive	inactive		
O=[N+]([O-])c1ccccc1	inactive	inactive	inactive	inactive	inactive		inactive			
CCNc1nc(NC(C)(C)C)nc(SC)n1	inactive	inactive	inactive	inactive	inactive		inactive	inactive		inactive
CC(C)C#N	inactive	inactive	inactive	inactive	inactive	inactive	inactive	inactive		
NCC(O)c1ccc(O)cc1 (centres undefined)	inactive	inactive	inactive		inactive	inactive	inactive	inactive		inactive
CC(C)(Cl)Cl	inactive	inactive	inactive	inactive	inactive		inactive	inactive		inactive
CC(C)OC(=O)Nc1cccc(Cl)c1	inactive	inactive	inactive		inactive	inactive	inactive	inactive		inactive
Cc1ccc(N)cc1N	inactive	inactive	inactive	inactive	inactive		inactive	inactive		inactive
O=S(=O)(c1ccc(O)cc1)c1ccc(O)cc1	inactive	inactive	inactive	inactive	inactive		inactive	inactive		
Cc1cccc([N+](=O)[O-])c1	inactive	inactive	inactive	inactive	inactive	inactive	inactive	inactive		
CCC[CH2][Sn]([Cl])([Cl])[Cl]	inactive	inactive	inactive	inactive	inactive		inactive	inactive		
COCCl	inactive	inactive	inactive	inactive	inactive		inactive	inactive		
COC(=O)NC(=S)Nc1ccccc1NC(=S)NC(=O)OC	inactive	inactive	inactive	inactive	inactive		inactive	inactive		
